An excerpt weighted towards active compounds, which were near 3.4% of everything screened.
TEAD-YAP inh – TEAD-YAP interaction inhibition; HEK-TIYL cells, TEAD-Gal4/YAP UAS-luciferase luminescence; inhibition, % at 9.12 µM; hit rate 1.4% among 640,000; AID 1259422; in the data active = inhibition above about 32%;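 also: 0% = median of test compound wells and 100% = reference inhibitor wells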
FBW7 activator – activators of human E3 ligase FBW7. AlphaScreen FBW7–phospho-cyclin E peptide binding, activator screen. Q969H0. normalized activity (activation), % at 26.1 µM. AID 1259310. hit rate 0.13% among 650,000; in the data active = normalized activity above about 1.9%;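 also: purified mutant Fbw7 with reduced substrate affinity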
GPR151 activ – activates the human receptor GPR151 | Q8TDV0 | PathHunter beta-arrestin GPR151 cells, luminescence | activation, % at 11.2 µM | hit rate 1% among 650,000 | AID 1508602; in the data active = activation above about 4.9%;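 also: 0% = median of compound wells and 100% = cells with positive control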
Target sequence (Q8TDV0 whole entry, looked up): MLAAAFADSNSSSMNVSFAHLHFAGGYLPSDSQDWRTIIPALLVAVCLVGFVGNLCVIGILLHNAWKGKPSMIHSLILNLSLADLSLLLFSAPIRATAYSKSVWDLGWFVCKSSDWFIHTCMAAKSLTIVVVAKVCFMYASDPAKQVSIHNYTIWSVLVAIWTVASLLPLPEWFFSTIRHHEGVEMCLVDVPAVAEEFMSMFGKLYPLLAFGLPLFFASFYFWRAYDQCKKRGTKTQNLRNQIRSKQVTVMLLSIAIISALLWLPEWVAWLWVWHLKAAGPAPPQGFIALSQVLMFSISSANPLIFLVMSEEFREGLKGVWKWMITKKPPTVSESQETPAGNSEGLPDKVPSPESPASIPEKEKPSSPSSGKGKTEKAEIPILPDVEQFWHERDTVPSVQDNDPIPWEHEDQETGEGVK
MITF inh – human MITF inhibition, primary screen | O75030 | AlphaScreen MITF homodimerization, bead proximity signal | inhibition, % at 2.6 µM | hit rate 0.91% among 650,000 | AID 1259374; in the data active = inhibition above about 50%;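 also: 0% = vehicle wells with protein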
An asterisk follows results filed as active; i = inactive; x = no result given.

SMILES	TEAD-YAP inh	FBW7 activator	GPR151 activ	MITF inh
CCN(Cc1ccccc1)c1ccc(/C=N/Nc2ncnc(N)c2[N+](=O)[O-])cc1	37.1*	-0.5	-3.7	12.2
O=C(CC1Sc2ccccc2NC1=O)NC1CCCCC1 (stereo not drawn)	-0.9	0.0	-1.4	-24.2
NNC(=O)c1[nH]c2ccccc2c1Cl	46.7*	0.0	-1.3	2.2
Cc1ccc2nc(-c3ccccc3)c(N)n2c1	68.5*	-0.1	-10.1	-1.3
O=C(N/N=C/c1ccc(O)c2ncccc12)c1cccc(Br)c1	37.9*	-0.3	-0.3	103.3*
Nc1nccc(-c2ccc3nc(C4COc5ccc(F)cc5C4)[nH]c3c2)n1 (stereo not drawn)	42.9*	0.0	-1.1	2.2
CCN(CC)CCN1C(=O)c2cccc3c(Cl)ccc(c23)C1=O	70.5*	-0.1	0.5	2.7
CN1C(=O)/C(=C/C=C2/CCCN2C)N(C)C1=S	2.4	0.4	0.7	12.6
COc1cccc(CN2CCc3nc4nc(N)ccc4cc3C2)c1	5.0	-0.1	0.2	18.3
Cc1nn(C)c(C)c1CN(C)S(=O)(=O)c1ccc2ccccc2c1	56.3*	-0.1	1.7	-1.8
COc1cc(/C=C2\NC(=O)N(Cc3ccc(Cl)cc3)C2=O)cc(OC)c1O	-6.2	-0.4	-2.0	-11.8
O=C(NCCCn1ccnc1)c1ccc(C#Cc2ccccc2)o1	34.8*	-0.1	1.7	4.1
CCOc1cc(/C=N/NC(=O)c2cccnc2)cc(Br)c1O	3.3	0.1	-0.7	4.8
CC(OC(=O)C1CCCCC1)c1nc2ccccc2[nH]1 (stereo not drawn)	-6.6	-0.3	-0.2	-6.2
COc1ccc(-c2c[n+](CC(=O)c3ccc(Cl)cc3)c3n2CCCCC3)cc1	14.2	0.0	1.5	11.5
COc1ccc2c(c1)CC(C(=O)Nc1ccc(-c3cn[nH]c3)cc1OCCN1CCN(S(C)(=O)=O)CC1)CO2 (stereo not drawn)	10.8	0.2	-0.5	-6.8
COc1ccc(-c2nc(N)c3ncn(-c4ccccc4)c3n2)cn1	-4.4	0.2	0.1	-2.7
COCCNc1oc(-c2ccccc2)nc1S(=O)(=O)c1ccc(Cl)cc1	-2.2	-0.9	-1.4	3.7
Cc1nc(C)n(-c2ccc(Nc3nccc(-c4cccc(-n5ccnn5)c4)n3)cc2)n1	43.8*	0.1	4.4	14.9
O=C(c1ccccc1)c1cc([N+](=O)[O-])cc([N+](=O)[O-])c1Cl	1.9	-0.1	-1.7	11.4
COc1ccccc1CNc1ncnc2sc(C)c(C)c12	1.9	0.1	1.5	-1.4
CC(C)C1CCC(Nc2ncc(-c3cccc(C(=O)NCCN(C)C)c3)n3ccnc23)CC1 (stereo not drawn)	38.5*	-0.8	0.6	9.0
COC(=O)/C=C/CSc1nnc(-c2ccc(Cl)cc2Cl)o1	91.5*	0.0	1.0	12.7
C=CCn1c(SCC(=O)c2ccc(OC)c(OC)c2)nc2sc3c(c2c1=O)CCC3	-2.7	0.2	-0.9	-2.4
Cc1ccc(NC(=O)CC2Sc3ccccc3NC2=O)c(C)c1 (stereo not drawn)	16.2	0.0	-0.5	7.1
SMILES	TEAD-YAP inh	FBW7 activator	GPR151 activ	MITF inh
COc1cc(CN2CCCCCCC2)cc(OC)c1O	-3.3	0.3	0.2	22.4
Cc1ccn2c(N)c(-c3ccccc3)nc2c1	-7.8	0.1	-0.9	15.7
Cc1cc(C)c(C)c(C2=NON3N(C(=O)c4ccc(S(=O)(=O)N(C)C)cc4)c4ccccc4N23)c1C	-0.4	0.3	-0.3	17.2
CC(=O)c1cccc(-c2cnc3ccc(NCc4cccs4)nn23)c1	7.3	-0.1	-0.5	-0.5
CCCCNC(=S)NNC(=O)C12CC3CC(CC(C3)C1)C2	-7.7	0.1	1.4	-7.3
O=C(O)c1ccccc1-c1ccccc1C(=O)N1CCN(C(=O)c2ccco2)CC1	7.4	0.0	0.1	8.9
Cc1[nH]c2ccc(OC(F)(F)F)cc2c1CCNC(=O)c1cc([N+](=O)[O-])ccc1Cl	66.1*	-0.2	0.2	5.7
Cc1ccc(N2C(=O)c3ccncc3C2=O)cc1	2.0	-0.1	1.3	-7.5
CC(=O)CSc1nc2ccc(N3C(=O)c4ccccc4C3=O)cc2s1	-3.8	-0.1	1.4	-4.2
CC1CN(C(=O)CCC(=O)N2CCOCC2)c2ccccc2S1 (stereo not drawn)	-4.2	0.8	-1.5	11.7
O=C(Cn1nnc(-c2ccccc2)n1)N/N=C/c1cc(Cl)ccc1O	-0.5	0.1	-0.4	57.3*
Oc1ccc(Br)cc1/C=N/NC(=S)Nc1cccnc1	12.1	-0.6	-0.3	56.9*
COc1cc(NC(=O)c2cc(-c3cccs3)on2)cc(OC)c1OC	36.0*	-0.1	-0.4	-4.8
NC(=O)c1ccc2nc(-c3cccc(N)c3)sc2c1	9.0	0.2	-9.4	13.7
Cn1c(=O)c2ncn(CC(=O)N/N=C/c3cc(Br)ccc3O)c2n(C)c1=O	11.9	-0.5	-0.6	62.7*
